Measured values taken from PubChem BioAssay AID1159580 (chemical genetic matrix, 2015).
Hit rate of the full screen: of about 5,500 compounds, about 2,000 (36%) were called active. Not shown: some 18% with an inconclusive outcome. Rule as the data show it: active = normalized growth mostly below about 0.91 (no sharp cut-off); inconclusive = no clear call, values can overlap the other calls; inactive = mostly above about 0.92. The list shows a part of the results.

Assay: chemical genetic growth profiling, strain panel (AID 1159580);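 also: tested at 20 µM; growth read once vehicle control cultures reached saturation at 30 °C; 1 = growth at the plate median or of vehicle wells; lower values mean less growth of the strain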
Conditions: growth OD

Measured: normalized growth

Oc1c(Br)cc(Br)c2cccnc12
active: S. cerevisiae deletion strains, locus YJR075W, strain HOC1, hits give low values 0.0682 | S. cerevisiae deletion strains, locus YKL009W, strain mrt4, hits give low values 0.0898 | S. cerevisiae deletion strains, locus YKL068W, hits give low values 0.0659 | S. cerevisiae deletion strains, locus YKL085W, strain MDH1 (second series), hits give low values 0.0622 | S. cerevisiae deletion strains, locus YKL085W, strain MDH1, hits give low values 0.0622 | S. cerevisiae deletion strains, locus YKL160W, strain elf1, hits give low values 0.0686 | S. cerevisiae deletion strains, locus YKL190W, strain CNB1, hits give low values 0.049 | S. cerevisiae deletion strains, locus YKR001C, strain vps1, hits give low values 0.0714 | S. cerevisiae deletion strains, locus YKR026C, strain gcn3, hits give low values 0.0599 | S. cerevisiae deletion strains, locus YKR091W, strain srl3, hits give low values 0.0574 | S. cerevisiae deletion strains, locus YLL001W, strain dnm1, hits give low values 0.0635 | S. cerevisiae deletion strains, locus YLL026W, hits give low values 0.065 | S. cerevisiae deletion strains, locus YLL041C, strain sdh2, hits give low values 0.0602 | S. cerevisiae deletion strains, locus YLR027C, strain aat2, hits give low values 0.0544 | S. cerevisiae deletion strains, locus YLR039C, strain RIC1, hits give low values 0.0808 | S. cerevisiae deletion strains, locus YLR058C, strain SHM2, hits give low values 0.0497 | S. cerevisiae deletion strains, locus YLR102C, strain apc9, hits give low values 0.0675 | S. cerevisiae deletion strains, locus YLR113W, strain HOG1, hits give low values 0.164 | S. cerevisiae deletion strains, locus YLR221C, strain rsa3, hits give low values 0.061 | S. cerevisiae deletion strains, locus YLR258W, strain gsy2, hits give low values 0.0604 | S. cerevisiae deletion strains, locus YLR262C, strain YPT6 (second series), hits give low values 0.0797 | S. cerevisiae deletion strains, locus YLR262C, strain YPT6, hits give low values 0.106 | S. cerevisiae deletion strains, locus YLR268W, strain sec22, hits give low values 0.0737 | S. cerevisiae deletion strains, locus YLR320W, strain mms22, hits give low values 0.0804 | S. cerevisiae deletion strains, locus YLR330W, strain CHS5, hits give low values 0.0542 | S. cerevisiae deletion strains, locus YLR342W, strain FKS1 (second series), hits give low values 0.0742 | S. cerevisiae deletion strains, locus YLR342W, strain FKS1, hits give low values 0.0656 | S. cerevisiae deletion strains, locus YLR357W, strain rsc2, hits give low values 0.121 | S. cerevisiae deletion strains, locus YLR370C, strain arc18, hits give low values 0.0663 | S. cerevisiae deletion strains, locus YLR371W, strain rom2, hits give low values 0.0714 | S. cerevisiae deletion strains, locus YLR384C, strain iki3, hits give low values 0.0612 | S. cerevisiae deletion strains, locus YLR418C, strain cdc73, hits give low values 0.11 | S. cerevisiae deletion strains, locus YML016C, strain PPZ1, hits give low values 0.0489 | S. cerevisiae deletion strains, locus YML032C, strain rad52, hits give low values 0.0748 | S. cerevisiae deletion strains, locus YML120C, strain ndi1, hits give low values 0.0584 | S. cerevisiae deletion strains, locus YML124C, strain tub3, hits give low values 0.067 | S. cerevisiae deletion strains, locus YMR058W, strain fet3, hits give low values 0.0605 | S. cerevisiae deletion strains, locus YMR078C, strain ctf18, hits give low values 0.0799 | S. cerevisiae deletion strains, locus YMR125W, strain sto1, hits give low values 0.0777 | S. cerevisiae deletion strains, locus YMR129W, hits give low values 0.0576 | S. cerevisiae deletion strains, locus YMR205C, strain PFK2, hits give low values 0.0851 | S. cerevisiae deletion strains, locus YMR223W, strain ubp8, hits give low values 0.0723 | S. cerevisiae deletion strains, locus YMR231W, strain pep5, hits give low values 0.0707 | S. cerevisiae deletion strains, locus YMR263W, strain SAP30, hits give low values 0.0608 | S. cerevisiae deletion strains, locus YMR307W, strain GAS1, hits give low values 0.111 | S. cerevisiae deletion strains, locus YNL067W, strain RPL9B, hits give low values 0.0529 | S. cerevisiae deletion strains, locus YNL071W, strain lat1, hits give low values 0.061 | S. cerevisiae deletion strains, locus YNL128W, strain TEP1, hits give low values 0.0661 | S. cerevisiae deletion strains, locus YNL153C, strain GIM3, hits give low values 0.0523 | S. cerevisiae deletion strains, locus YNL183C, strain NPR1, hits give low values -0.0047 | S. cerevisiae deletion strains, locus YNL209W, strain ssb2, hits give low values 0.0598 | S. cerevisiae deletion strains, locus YNL233W, strain BNI4, hits give low values 0.0553 | S. cerevisiae deletion strains, locus YNL248C, strain rpa49, hits give low values 0.0858 | S. cerevisiae deletion strains, locus YNL250W, strain rad50, hits give low values 0.0799 | S. cerevisiae deletion strains, locus YNL271C, strain bni1, hits give low values 0.075 | S. cerevisiae deletion strains, locus YNL298W, strain CLA4, hits give low values 0.0729 | S. cerevisiae deletion strains, locus YNL307C, strain MCK1, hits give low values 0.078 | S. cerevisiae deletion strains, locus YNL322C, strain KRE1 (second series), hits give low values 0.0637 | S. cerevisiae deletion strains, locus YNL322C, strain KRE1, hits give low values 0.0493 | S. cerevisiae deletion strains, locus YNR049C, strain mso1, hits give low values 0.0578 | S. cerevisiae deletion strains, locus YNR052C, strain pop2, hits give low values 0.0694 | S. cerevisiae deletion strains, locus YOL006C, strain TOP1, hits give low values 0.108 | S. cerevisiae deletion strains, locus YOL012C, strain htz1 0.189 | S. cerevisiae deletion strains, locus YOL147C, strain pex11, hits give low values 0.0679 | S. cerevisiae deletion strains, locus YOR001W, strain rrp6, hits give low values 0.0757 | S. cerevisiae deletion strains, locus YOR061W, strain CKA2, hits give low values 0.048 | S. cerevisiae deletion strains, locus YOR069W, strain VPS5, hits give low values 0.0497 | S. cerevisiae deletion strains, locus YOR070C, strain gyp1, hits give low values 0.59 | S. cerevisiae deletion strains, locus YOR080W, strain dia2, hits give low values 0.0706 | S. cerevisiae deletion strains, locus YOR083W, strain WHI5, hits give low values 0.0621 | S. cerevisiae deletion strains, locus YOR106W, strain vam3, hits give low values 0.0686 | S. cerevisiae deletion strains, locus YOR136W, strain idh2, hits give low values 0.0816 | S. cerevisiae deletion strains, locus YOR144C, strain elg1, hits give low values 0.0654 | S. cerevisiae deletion strains, locus YOR184W, strain ser1, hits give low values 0.0794 | S. cerevisiae deletion strains, locus YOR231W, strain MKK1, hits give low values 0.109 | S. cerevisiae deletion strains, locus YOR265W, strain rbl2, hits give low values 0.0573 | S. cerevisiae deletion strains, locus YOR270C, strain vph1, hits give low values 0.102 | S. cerevisiae deletion strains, locus YOR290C, strain snf2, hits give low values 0.0632 | S. cerevisiae deletion strains, locus YOR316C, strain cot1, hits give low values 0.0675 | S. cerevisiae deletion strains, locus YPL051W, strain arl3, hits give low values 0.0637 | S. cerevisiae deletion strains, locus YPL055C, strain LGE1, hits give low values 0.0663 | S. cerevisiae deletion strains, locus YPL078C, strain atp4, hits give low values 0.0651 | S. cerevisiae deletion strains, locus YPL106C, strain sse1, hits give low values 0.115 | S. cerevisiae deletion strains, locus YPL240C, strain hsp82, hits give low values 0.0569 | S. cerevisiae deletion strains, locus YPL241C, strain CIN2, hits give low values 0.0508 | S. cerevisiae deletion strains, locus YPL256C, strain CLN2, hits give low values 0.126 | S. cerevisiae deletion strains, locus YPR119W, strain clb2, hits give low values 0.0704 | S. cerevisiae deletion strains, locus YPR141C, strain kar3, hits give low values 0.0795 | S. cerevisiae deletion strains, locus YPR163C, strain tif3, hits give low values 0.0768 | S. cerevisiae deletion strains, locus YPR167C, strain met16, hits give low values 0.0675 | S. cerevisiae deletion strains, strain wtn01, hits give low values 0.076 | S. cerevisiae strains, strain wild type, hits give low values 0.0486
